High-throughput results: PubChem, National Center for Advancing Translational Sciences (NCATS)
TDP1 cell CPT: growth inhibition of DT40 Tdp1-/-;hTDP1 cells with camptothecin (screen for TDP1 inhibitors); chicken DT40 Tdp1-/-;hTDP1 cells + 20 nM CPT, ATP luminescence, 48 h; AID 686979; Potency, µM (highest dose often 46.2 µM), for inactives: at the highest dose activity change, negative = growth inhibition, usual class: inhibitors; 12% of 420,000 active; note: potency is the fitted concentration of half-maximal effect; nearly all actives have a fitted effect of over 55% in size
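Chicken DT40 Tdp1-/- cells stably complemented with human TDP1 were seeded at 400 cells/well in medium containing 20 nM camptothecin, exposed to pin-transferred compounds, and grown at 37 °C for at least 48 hr. Viability was read as ATP luminescence.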
12-LOX inh: ALOX12 (human) lipoxygenase inhibition; P18054; purified 12hLO, xylenol orange hydroperoxide absorbance; Potency, µM (top dose mostly 108 µM), without a hit: top-dose activity change, negative = inhibition, most hits filed as inhibitors; 1.1% of 580,000 active; AID 1671190; note: potency is the fitted concentration of half-maximal effect
Target sequence (P18054 whole entry, looked up): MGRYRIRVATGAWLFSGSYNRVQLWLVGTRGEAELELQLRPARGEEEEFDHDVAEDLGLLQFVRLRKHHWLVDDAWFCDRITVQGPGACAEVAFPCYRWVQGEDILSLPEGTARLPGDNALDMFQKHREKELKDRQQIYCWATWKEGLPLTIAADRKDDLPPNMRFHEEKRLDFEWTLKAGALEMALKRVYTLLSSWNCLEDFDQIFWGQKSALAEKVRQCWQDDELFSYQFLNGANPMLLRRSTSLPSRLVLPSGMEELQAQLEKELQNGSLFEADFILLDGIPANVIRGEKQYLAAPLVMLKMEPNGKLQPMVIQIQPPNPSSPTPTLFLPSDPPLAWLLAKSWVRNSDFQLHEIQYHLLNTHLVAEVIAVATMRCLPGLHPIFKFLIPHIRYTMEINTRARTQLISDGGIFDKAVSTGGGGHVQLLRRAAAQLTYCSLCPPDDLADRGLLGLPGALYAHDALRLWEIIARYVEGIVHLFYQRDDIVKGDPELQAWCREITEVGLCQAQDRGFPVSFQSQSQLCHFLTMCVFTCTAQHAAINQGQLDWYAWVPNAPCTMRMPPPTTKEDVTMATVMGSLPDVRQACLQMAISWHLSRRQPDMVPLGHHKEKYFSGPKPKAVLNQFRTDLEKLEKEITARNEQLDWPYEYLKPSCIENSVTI
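Purified human 12hLO (150 nM final) in 25 mM Hepes, 0.01% Triton X-100, pH 7.0 was preincubated 15 min at room temperature with compound. Then 40 uM arachidonic acid was added, 30 min. Hydroperoxide was read by Fe-XO absorbance ratio 573/405 nm.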
DT40 TDP1 no CPT: qHTS for Inhibitors of human tyrosyl-DNA phosphodiesterase 1 (TDP1): qHTS in cells in absence of CPT; Potency, µM (titrated, usually from 46.2 µM), for inactives: at the highest dose activity change, negative = growth inhibition, actives largely listed as inhibitors; AID 686978, 2013; 15% of 420,000 active; DT40 Tdp1-/- hTDP1 cells, no CPT, ATP luminescence, 48 h; note: potency is the fitted concentration of half-maximal effect; nearly all actives have a fitted effect of over 55% in size
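Seeded 400 DT40-hTDP1 cells/well (vehicle DMSO, no 20 nM CPT); pinned compounds; ≥48 hr at 37 °C; CellTiter-Glo luminescence as viability measure.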
HT1080 IDH1KD tx: kills HT-1080 cells with IDH1 knockdown; HT-1080 IDH1 knockdown viability, ATP luminescence, 48 h; Potency, µM (series often up to 46.1 µM), for inactives: top-dose activity, negative = toxicity, actives largely listed as cytotoxic; 2% of 360,000 active; AID 686971;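 note: potency is the fitted concentration of half-maximal effect; 0% = DMSO wells and -100% = cell-free medium wells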
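% activity derives from luminescence (CellTiter-Glo), normalised to DMSO and no-cell wells. HT-1080-IDH1KD cells, 750/well, had 48 h compound exposure at 37 °C.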
HT1080NT lethal: kills 2HG-producing HT-1080-NT fibrosarcoma cells. 1.6% of 360,000 active. HT-1080-NT fibrosarcoma viability, CellTiter-Glo ATP luminescence, 48 h. Potency, µM (top dose mostly 46.1 µM), without a hit: at the highest dose activity, negative = less viability, most hits filed as cytotoxic. AID 686970;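 note: NT is the 2HG producing partner of a matched IDH1 knockdown line; potency is the fitted concentration of half-maximal effect; 0% = DMSO-treated cells and -100% = media-only wells without cells; nearly all actives have a fitted effect of over 55% in size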
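HT-1080-NT; 750 cells/well; 5% FBS RPMI; 48 h compound, 37 degrees C; CellTiter-Glo luminescence; curve fitting and curve-class assignment.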
IL1B secr inh: inhibitors of inflammasome signaling (IL-1 beta secretion) | THP-1 LPS/ATP IL-1B secretion, AlphaLISA, 16 h; active compounds read low | activity change, % at 57.5 µM | 4.7% of 360,000 active | AID 743279; in the data active = activity change below about -50%; inconclusive = mostly about -30% to -49%
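Secreted IL-1B measured by AlphaLISA bead assay after 16 h compound exposure of THP-1 cells; compounds (final up to 57.5 uM) added 1 h before LPS (250 ng/mL) and ATP (1.25 mM) stimulation; lower signal means less secretion.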
The depositor's hits bear a star; i = inactive; u = inconclusive; x = no result shown; ! = a repeat was not active; [ ] = dose if it differs, or a comment. This excerpt belongs to a sample that is enriched for hits. Unless noted, calls come from the whole dose curve; as a rule, active = well fitted curve in the direction sought with a large enough effect; inconclusive = small, poorly fitted or top-dose-only effect, or another doubt; inactive = no such curve, though single readings can be large; an effect the other way counts as inactive or inconclusive. Unless noted, % is set by controls: 0 for no effect and ±100 for the full control effect.

SMILES | TDP1 cell CPT | 12-LOX inh | DT40 TDP1 no CPT | HT1080 IDH1KD tx | HT1080NT lethal | IL1B secr inh
O=C(CCC(=O)OCc1ccc(Br)cc1)Nc1ccccc1 | 16µM* | 13% | u | 7% | 2% | 2
Cc1ccccc1-c1nc2cc(NC(=O)C(C)C)ccc2o1 | x | -4% | x | x | x | x
CCC(C)NC(=O)CC1Sc2ncccc2N(CC(C)C)C1=O (stereo not drawn) | x | -3% | x | x | x | x
CC(C)C1CC(CCNCc2ccc3c(c2)OCO3)(c2ccccc2)CCO1 (stereo not drawn) | u | 0% | u | 26µM* | 18µM* | -69*
CCCCN1CC(c2nc3ccccc3n2CCCCOc2cc(C)ccc2C)CC1=O (stereo not drawn) | 16µM* | u | 8.2µM* | x | x | x
CC(C)C[C@H]1CN=C(Nc2ccccc2)N1CC1CCCCCC1 | u | -12% | 21µM* | -25% | -18% | -6
Nc1nnnn1/N=C/c1ccccc1 | 2% | 36% | u | -13% | -3% | -15
Cc1cc(C)cc(-n2ccnc2SCC(=O)Nc2ccc(C)c(Cl)c2)c1 | 16µM* | -19% | 18µM* | x | x | x
COC1C(=O)N(C2CCN(S(=O)(=O)Cc3ccccc3F)CC2)C12CCOCC2 (stereo not drawn) | x | 37% | x | x | x | x
COc1cccc(-n2c(SCC(=O)Nc3ccc4c(c3)CCC4)nc3ccccc3c2=O)c1 | u | -8% | 9.2µM* | -14% | -9% | 1
O=c1c2cnn(-c3ccccc3)c2nc(-c2ccco2)n1-c1ccccc1 | u | -14% | 21µM* | -20% | -24% | -55*
O=C(CN1CCN(c2ncccc2C(F)(F)F)CC1)NC1CC1 | x | 6% | x | x | x | x
Cc1cccc(NC(=O)CSc2nccn2-c2cccc(Cl)c2)c1C | 21µM* | 3% | u | x | x | x
CCC1(N2CCN(S(=O)(=O)c3cc(F)ccc3C)CC2)CCN(C(=O)NC)C1 (stereo not drawn) | x | -21% | x | x | x | x
CCOC(=O)C(Cc1ccc(O)cc1)NC(=O)CNC(=O)C(CC(C)C)NC(=O)OC(C)(C)C (stereo not drawn) | -2% | -11% | -17% | -7% | -14% | -99*
COc1cccc(NC(=O)N2CCN(c3nc(-c4cccc(OC)c4)cs3)CC2)c1 | 5.2µM* | 1% | 5.2µM* | -27% | -3% | -16
CN1CCN(C(=O)c2cccnc2)CC12CCC(=O)N(CC1CC1)CC2 (stereo not drawn) | x | 43% | x | x | x | x
CCOc1cccc(C(=O)NC2CCCCC2)c1 | -19% | -8% | -11% | 3% | -6% | 0
CC1=CC(C)(C)NC(=S)N1c1ccc2ccccc2c1 | u | u | u | 7.1µM*! | 5.6µM* | 11
O=C(Cc1c(F)cccc1Cl)NCC(=O)N1CCN(c2ccccn2)CC1 | x | 16% | x | x | x | x
Cc1[nH]c2c(C)cccc2c1CCNC(=O)c1ccc2c(c1[N+](=O)[O-])C(=O)c1ccccc1C2=O | 16µM* | -24% | 8.2µM* | 21µM* | 16µM* | -109*
C=CCNC(=O)COc1ccc(Oc2ccccc2)cc1 | 15µM* | -21% | 26µM* | -4% | -26% | -28
Cc1c(C(=O)NCc2cccnc2)sc2nc(-c3ccc(F)cc3)cn12 | u | 10% | 13µM* | 0% | -1% | -3
Nc1nc2c(ncn2[C@H]2C[C@H](O)[C@@H](CO)O2)c(=O)[nH]1 | 4.6µM* | 18% | 2.1µM* | u | u | 0
Cc1cc(C(=O)N2CCCC(C(=O)c3ccc(Cl)cc3C)C2)no1 (stereo not drawn) | 18µM* | 393% | 23µM* | -3% | -9% | i
SMILES | TDP1 cell CPT | 12-LOX inh | DT40 TDP1 no CPT | HT1080 IDH1KD tx | HT1080NT lethal | IL1B secr inh
Cc1ccc(CN2CCSc3ccc(C(=O)N4CCOCC4)cc32)cc1 | u | x | -19% | -1% | -1% | -19
CCCn1c(C)c(CC(=O)N[C@@H](C)C(N)=O)c2c1CC(C)(C)CC2=O | x | 5% | x | x | x | x
O=C(Nc1cc(=O)[nH]c(=O)[nH]1)c1cc(Cl)ccc1Cl | 3.3µM* | 0% | 4.1µM* | 3.3µM* | u | 59
CN(C)CCCCSC(=N)N | 1% | 2% | -26% | x | x | x
Cc1noc(C)c1-c1ccc2ncnc(NCc3cccnc3)c2c1 | 9.2µM* | u | u | x | x | x
COc1ccc(S(=O)(=O)c2cn(Cc3ccccc3)c3ccc(OC)cc3c2=O)cc1 | 12µM* | -25% | 26µM* | x | x | x
CCc1cccc(C)c1Nc1c(-c2cccc(O)c2)nc2sccn12 | 15µM* | u | 16µM* | x | x | x
CC(=O)Oc1ccc(/C=C/C(=O)CC2OC(Oc3cc(OC(C)=O)c4c(c3)O[C@@H](c3ccc(OC(C)=O)cc3)CC4=O)C(OC(C)=O)C(OC(C)=O)C2OC(C)=O)cc1 (stereo partly drawn) | 8.4µM* | x | 7.5µM* | x | x | x
Cc1cccc(NC(=S)N/C(=N/S(=O)(=O)c2ccccc2)c2ccccc2)c1 | -2% | u | u | 15% | -6% | 0
COCc1cc(C[C@@H]2CC[C@H](O)[C@@H](CN(C(=O)Nc3ccccc3OC)C(=O)Nc3ccccc3OC)O2)no1 | x | 21% | x | x | x | x
COc1ccc2cc(C)c3nnc(SCC(=O)Nc4nc(-c5ccccc5)cs4)n3c2c1 | u | 0% | 4.6µM* | -5% | -10% | 35
Cc1cccc(N(Cc2cc3ccccc3[nH]c2=O)C(=O)c2ccco2)c1C | 26µM* | 11% | -84% | 8% | 16% | -6
O=C(Nc1ccc(Br)cc1)c1cc(-c2cccs2)nc2ccccc12 | u | -21% | u | x | x | x
CCCCCC1CCC(c2ccc(-c3ccc(OCCC)cc3F)nc2)CC1 (stereo not drawn) | x | 24% | x | x | x | x
